From PubChem BioAssay (NCATS)
“And” between values parts separate entries of the source, which are not always exact repeats. Equal entries are not always repeated. Results filed as inconclusive are left out. Where a call stands in place of a potency, no number is given. The source made the active and inactive calls. Unless noted, calls come from the whole dose curve; as a rule, active = well fitted curve in the direction sought with a large enough effect; inconclusive = small, poorly fitted or top-dose-only effect, or another doubt; inactive = no such curve, though single readings can be large; an effect the other way counts as inactive or inconclusive.

Assays:
[1] = Primary qHTS for inhibitors of nuclear receptor binding SET domain protein 2 (NSD2) in an isogenic RCH-ACV NSD2 p.E1099K mutant (9B) (AID 1645876); note: nearly all actives have a fitted effect of over 70% in size; note: potency is the fitted concentration of half-maximal effect
[2] = Primary qHTS for inhibitors of nuclear receptor binding SET domain protein 2 (NSD2) in an RCH-ACV wild type WT cells (2C) (AID 1645877); note: nearly all actives have a fitted effect of over 70% in size; note: potency is the fitted concentration of half-maximal effect
[3] = biological target: Metallo-beta-lactamase type 2 (Klebsiella pneumoniae) (UniProt C7C422); experiment: qHTS to identify inhibitors of the New Delhi Metallo-beta-lactamase (NDM): assay validation screen against the NCATS LOPAC Collection (AID 1794843);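 note: nitrocefin turnover by NDM-1 measured as 485 nm absorbance at plateau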
Sequence of Metallo-beta-lactamase type 2 (Klebsiella pneumoniae) (C7C422 whole entry, looked up): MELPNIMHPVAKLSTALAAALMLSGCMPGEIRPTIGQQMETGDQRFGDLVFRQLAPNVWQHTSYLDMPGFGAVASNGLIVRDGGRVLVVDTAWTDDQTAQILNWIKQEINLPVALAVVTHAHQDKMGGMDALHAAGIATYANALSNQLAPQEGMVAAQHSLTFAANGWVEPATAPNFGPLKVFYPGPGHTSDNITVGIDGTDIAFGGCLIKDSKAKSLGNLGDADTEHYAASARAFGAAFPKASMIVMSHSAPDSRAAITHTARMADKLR
How it was run: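 NDM-1 at 2 nM final in 50 mM HEPES pH 7.0, 1 uM ZnSO4, 0.01% Tween20, preincubated with LOPAC compounds pinned in DMSO; 50 uM nitrocefin (stock) added. Hydrolysis read as absorbance at 485 nm in the plateau phase.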

[4] = biological target: Glutathione peroxidase 1 (Homo sapiens) (UniProt P07203); experiment: Primary qHTS Assay for Inhibitors of Recombinant Selenoprotein Glutathione Peroxidase 1 (GPX1) (AID 1845191); note: nearly all actives have a fitted effect of over 65% in size
Sequence of Glutathione peroxidase 1 (Homo sapiens) (P07203 whole entry, looked up): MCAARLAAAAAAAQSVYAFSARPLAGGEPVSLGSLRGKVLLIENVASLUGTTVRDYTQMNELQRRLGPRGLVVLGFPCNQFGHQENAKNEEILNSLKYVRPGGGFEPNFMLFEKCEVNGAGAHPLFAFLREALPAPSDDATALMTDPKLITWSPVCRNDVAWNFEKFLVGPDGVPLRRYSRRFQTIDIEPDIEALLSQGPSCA
How it was run: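 Recombinant GPX1 (10 nM final) was preincubated with compound for 30 min at room temperature, then reacted with 1 mM GSH, 0.5 mM CHP, 0.5 mM NADPH and 100 nM glutathione reductase; NADPH fluorescence (340/450 nm) was read at 0 and 15 min.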

[5] = biological target: Phospholipid hydroperoxide glutathione peroxidase GPX4 (Homo sapiens) (UniProt P36969); experiment: Primary qHTS Assay for Inhibitors of Recombinant Selenoprotein Glutathione Peroxidase 4 (GPX4) (AID 1845192); settings: outcome: dose series up to 50 µM unless noted; note: nearly all actives have a fitted effect of over 65% in size
Sequence of Phospholipid hydroperoxide glutathione peroxidase GPX4 (Homo sapiens) (P36969 whole entry, looked up): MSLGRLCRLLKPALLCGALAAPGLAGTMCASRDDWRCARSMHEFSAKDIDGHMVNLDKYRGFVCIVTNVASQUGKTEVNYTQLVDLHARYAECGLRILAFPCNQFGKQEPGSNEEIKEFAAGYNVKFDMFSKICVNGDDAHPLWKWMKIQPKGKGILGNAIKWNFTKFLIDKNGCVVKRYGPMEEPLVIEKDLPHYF
How it was run: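 GR-coupled readout: 100 nM GR, 1 mM GSH, 0.5 mM NADPH; NADPH fluorescence (ex 340/em 450 nm) read at t=0 and after 15 min RT. GPX4 200 nM, preincubated 30 min with compound; substrate 0.5 mM CHP.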

[6] = biological target: Rap guanine nucleotide exchange factor 3 (Homo sapiens) (UniProt O95398); experiment: Confirmatory qHTS for agonist of cAMP-regulated guanine nucleotide exchange factor 3 (EPAC1) (AID 1645881); note: nearly all actives have a fitted effect of over 75% in size; note: potency is the fitted concentration of half-maximal effect
Sequence of Rap guanine nucleotide exchange factor 3 (Homo sapiens) (O95398 whole entry, looked up): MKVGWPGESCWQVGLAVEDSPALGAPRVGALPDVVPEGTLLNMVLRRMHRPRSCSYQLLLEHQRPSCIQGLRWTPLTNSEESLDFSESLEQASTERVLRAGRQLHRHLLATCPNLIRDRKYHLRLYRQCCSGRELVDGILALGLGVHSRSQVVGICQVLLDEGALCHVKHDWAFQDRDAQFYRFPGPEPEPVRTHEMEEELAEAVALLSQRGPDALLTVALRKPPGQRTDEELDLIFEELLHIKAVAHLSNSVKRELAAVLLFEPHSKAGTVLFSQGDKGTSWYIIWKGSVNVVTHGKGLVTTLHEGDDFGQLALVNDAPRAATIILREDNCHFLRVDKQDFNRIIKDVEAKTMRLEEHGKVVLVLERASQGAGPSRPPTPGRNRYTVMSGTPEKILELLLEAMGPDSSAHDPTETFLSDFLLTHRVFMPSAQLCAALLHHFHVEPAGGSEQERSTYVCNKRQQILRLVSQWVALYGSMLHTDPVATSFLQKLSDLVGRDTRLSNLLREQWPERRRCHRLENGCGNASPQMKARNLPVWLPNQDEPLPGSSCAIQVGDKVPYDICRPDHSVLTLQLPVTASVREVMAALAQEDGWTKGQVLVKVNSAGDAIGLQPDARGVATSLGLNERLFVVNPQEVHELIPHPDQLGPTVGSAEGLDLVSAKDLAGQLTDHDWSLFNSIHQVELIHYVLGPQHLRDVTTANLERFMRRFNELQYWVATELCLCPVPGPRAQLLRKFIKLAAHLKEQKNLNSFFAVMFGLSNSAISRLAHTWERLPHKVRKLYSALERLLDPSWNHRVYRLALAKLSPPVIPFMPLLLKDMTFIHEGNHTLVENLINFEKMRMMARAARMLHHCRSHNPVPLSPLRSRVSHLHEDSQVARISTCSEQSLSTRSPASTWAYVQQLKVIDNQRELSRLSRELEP

[7] = biological target: Rap guanine nucleotide exchange factor 4 (Homo sapiens) (UniProt Q8WZA2); experiment: Confirmatory qHTS for agonist of cAMP-regulated guanine nucleotide exchange factor 4 (EPAC2) (AID 1645884);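 note: nucleotide exchange releases bodipy-GDP from Rap1 and this lowers its fluorescence; nearly all actives have a fitted effect of over 65% in size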
Sequence of Rap guanine nucleotide exchange factor 4 (Homo sapiens) (Q8WZA2 whole entry, looked up): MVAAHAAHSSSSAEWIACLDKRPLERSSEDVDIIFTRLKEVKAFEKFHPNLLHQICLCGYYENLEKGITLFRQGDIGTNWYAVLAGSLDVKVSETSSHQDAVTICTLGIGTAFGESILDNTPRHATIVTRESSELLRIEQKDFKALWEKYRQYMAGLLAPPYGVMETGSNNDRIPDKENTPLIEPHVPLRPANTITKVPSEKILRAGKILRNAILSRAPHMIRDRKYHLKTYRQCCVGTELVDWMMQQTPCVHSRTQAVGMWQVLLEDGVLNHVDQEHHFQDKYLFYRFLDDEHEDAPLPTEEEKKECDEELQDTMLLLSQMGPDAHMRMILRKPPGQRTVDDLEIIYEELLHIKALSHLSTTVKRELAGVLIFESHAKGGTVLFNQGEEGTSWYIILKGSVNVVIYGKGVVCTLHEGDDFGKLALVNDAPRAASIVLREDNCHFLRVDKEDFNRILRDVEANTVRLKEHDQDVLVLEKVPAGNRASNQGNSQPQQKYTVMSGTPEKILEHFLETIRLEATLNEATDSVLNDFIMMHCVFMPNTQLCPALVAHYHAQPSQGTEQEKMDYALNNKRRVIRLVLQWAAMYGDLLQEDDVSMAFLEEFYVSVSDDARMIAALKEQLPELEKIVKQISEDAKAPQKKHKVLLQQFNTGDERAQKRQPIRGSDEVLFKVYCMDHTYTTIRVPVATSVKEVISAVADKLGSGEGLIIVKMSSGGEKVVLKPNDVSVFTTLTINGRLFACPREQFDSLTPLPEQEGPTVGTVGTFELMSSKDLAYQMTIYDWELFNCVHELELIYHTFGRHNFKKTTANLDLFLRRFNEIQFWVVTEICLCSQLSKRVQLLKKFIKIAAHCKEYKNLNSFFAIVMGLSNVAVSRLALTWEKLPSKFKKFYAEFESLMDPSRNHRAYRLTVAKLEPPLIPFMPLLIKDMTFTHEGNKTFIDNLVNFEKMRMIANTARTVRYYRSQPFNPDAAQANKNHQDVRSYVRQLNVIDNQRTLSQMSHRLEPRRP

[8] = biological target: Catechol O-methyltransferase (Homo sapiens) (UniProt P21964); experiment: Confirmatory Screen for Target Class Profiling of Small Molecule Inhibitors of Methyltransferases (AID 1745852; calls by dose curve); settings: MTase-Glo luminescence, SAH detection, recombinant enzyme; measured here: COMT max response; stronger effect = lower value
Sequence of Catechol O-methyltransferase (Homo sapiens) (P21964 whole entry, looked up): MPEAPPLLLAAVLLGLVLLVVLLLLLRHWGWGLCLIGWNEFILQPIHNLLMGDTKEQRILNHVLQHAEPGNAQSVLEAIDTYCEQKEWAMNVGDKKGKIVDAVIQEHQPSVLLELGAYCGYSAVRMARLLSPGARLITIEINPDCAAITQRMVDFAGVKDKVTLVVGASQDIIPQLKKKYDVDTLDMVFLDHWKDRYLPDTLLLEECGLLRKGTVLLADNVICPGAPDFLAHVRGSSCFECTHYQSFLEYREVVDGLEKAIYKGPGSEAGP

[9] = biological target: Guanidinoacetate N-methyltransferase (Homo sapiens) (UniProt Q14353); experiment: as above; settings: MTase-Glo luminescence, SAH detection, recombinant enzyme; at 57.3 µM (top of the series)
[10] = biological target: Nicotinamide N-methyltransferase (Homo sapiens) (UniProt P40261); experiment: as above; settings: MTase-Glo luminescence, SAH detection, recombinant enzyme; measured here: NNMT max response; stronger effect = lower value
Sequence of Nicotinamide N-methyltransferase (Homo sapiens) (P40261 whole entry, looked up): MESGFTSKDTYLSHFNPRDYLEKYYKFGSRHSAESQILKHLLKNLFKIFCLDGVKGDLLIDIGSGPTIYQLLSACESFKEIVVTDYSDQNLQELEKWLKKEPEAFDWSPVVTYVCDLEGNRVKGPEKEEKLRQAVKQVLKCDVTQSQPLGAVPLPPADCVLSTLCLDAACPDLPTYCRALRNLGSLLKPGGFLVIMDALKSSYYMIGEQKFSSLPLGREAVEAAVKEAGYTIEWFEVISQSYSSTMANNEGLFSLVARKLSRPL

[11] = biological target: Phenylethanolamine N-methyltransferase (Homo sapiens) (UniProt P11086); experiment: as above; settings: MTase-Glo luminescence, SAH detection, recombinant enzyme; measured here: PNMT max response; stronger effect = lower value
Sequence of Phenylethanolamine N-methyltransferase (Homo sapiens) (P11086 whole entry, looked up): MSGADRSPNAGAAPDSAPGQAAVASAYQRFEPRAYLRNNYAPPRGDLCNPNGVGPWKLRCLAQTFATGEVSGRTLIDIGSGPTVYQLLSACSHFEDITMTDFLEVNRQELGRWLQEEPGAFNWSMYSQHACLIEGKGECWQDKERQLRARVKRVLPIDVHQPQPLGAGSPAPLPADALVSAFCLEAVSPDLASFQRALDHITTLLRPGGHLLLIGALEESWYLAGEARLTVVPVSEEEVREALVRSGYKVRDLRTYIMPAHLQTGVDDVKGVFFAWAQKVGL

[12] = NCATS anti-infectives library activity on HEK293 viability as a counter-qHTS vs the C. elegans viability qHTS (AID 1745854);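 note: HEK293 cells exposed to compounds for 24 hr before the viability read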
How it was run: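 Cytotoxicity in human HEK293 cells is measured by ATP-dependent CellTiter-Glo luminescence following a 24 hr incubation with titrated library compounds at 37C. Top final concentration is 41.7 uM.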

[13] = biological target: Rap guanine nucleotide exchange factor 3 (Homo sapiens) (UniProt O95398); experiment: Confirmatory qHTS for antagonist of cAMP-regulated guanine nucleotide exchange factor 3 (EPAC1) (AID 1645880); note: nearly all actives have a fitted effect of over 55% in size
How it was run: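 Nucleotide exchange uses 100 nM EPAC1, 250 nM RAP1B-BODIPY-GDP and 50 uM GDP, with compounds in a concentration-titration series. After 5 min at room temperature, fluorescence (480 nm ex/540 nm em) is read every 5 min for 30 min. Data are normalized to control ATA and DMSO.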

[14] = biological target: Rap guanine nucleotide exchange factor 4 (Homo sapiens) (UniProt Q8WZA2); experiment: Confirmatory qHTS for antagonist of cAMP-regulated guanine nucleotide exchange factor 4 (EPAC2) (AID 1645885); note: nearly all actives have a fitted effect of over 25% in size; note: potency is the fitted concentration of half-maximal effect
[15] = biological target: Rap guanine nucleotide exchange factor 3 (Homo sapiens) (UniProt O95398); experiment: Counterscreen qHTS for antagonist of cAMP-regulated guanine nucleotide exchange factor 3 (EPAC1) (AID 1645888);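 note: fluorescence loss as bound BODIPY-GDP is released from Rap1B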
How it was run: (§1)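 Measured: fluorescence of BODIPY-GDP bound to Rap1B, which falls as exchange proceeds. Conditions include 50 uM competing GDP, 5 and 30 min reads, and a later cAMP challenge for antagonist detection.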

[16] = biological target: Rap guanine nucleotide exchange factor 3 (Homo sapiens) (UniProt O95398); experiment: Counterscreen qHTS for agonist of cAMP-regulated guanine nucleotide exchange factor 3 (EPAC1) (AID 1645889); note: nearly all actives have a fitted effect of over 40% in size
How it was run: as §1

For `O=c1[nH]c(=O)n([C@H]2C[C@H](O)[C@@H](CO)O2)cc1Br`, the Potency [1] was 0.841 µM (active), the Potency [2] was 0.75 µM (active) and the Potency [3] was “inactive”. The Potency [4] was “inactive” and the outcome [5] was “inactive”.

With `O=C1NCN(c2ccccc2)C12CCN(CCCC(c1ccc(F)cc1)c1ccc(F)cc1)CC2` the Potency [1] was 4.22 µM (active), the Potency [2] was 2.66 µM (active) and the Potency [6] was “inactive”. The Potency [7] was “inactive”, the Potency [4] was “inactive” and the outcome [5] was “inactive”.

For `CCCCCN(CCCCC)C(=O)C(CCC(=O)O)NC(=O)c1ccc(Cl)c(Cl)c1` (stereo not given), the Potency [1] was “inactive”, the Potency [2] was “inactive” and the Potency [3] was “inactive”. For the same compound, the Potency [4] was “inactive” and the outcome [5] was “inactive”.

For `Brc1c(NC2=NCCN2)ccc2nccnc12`, the Potency [1] was “inactive”, the Potency [2] was “inactive” and the Potency [3] was “inactive”. The Potency [4] was “inactive” and the outcome [5] was “inactive”.

With `CCCN(CCC)CCc1cccc2c1CC(=O)N2` the Potency [1] was “inactive”, the Potency [2] was “inactive” and the activity [8] was 9.88%. It also gave an activity change, negative = inhibition [9] of 6.02%, an activity [10] of 1.36% and an activity [11] of 4.72%. The Potency [3] was “inactive”, the Potency [4] was “inactive” and the outcome [5] was “inactive”.

In the case of `CN(C)CCCN1c2ccccc2Sc2ccc(C(F)(F)F)cc21`, the Potency [1] is reported as 21.1 µM (active), the Potency [2] is reported as 18.8 µM (active) and the outcome [12] is reported as “inactive”. The Potency [3] was “inactive”, the Potency [4] was “inactive” and the outcome [5] was “inactive”.

In the case of `CC(C)NNC(=O)c1ccncc1`, the Potency [1] is reported as “inactive”, the Potency [2] is reported as “inactive” and the Potency [3] is reported as “inactive”. The Potency [4] was “inactive” and the outcome [5] was “inactive”.

With `CC(=O)Oc1cc(C(C)C)c(OCCN(C)C)cc1C` the Potency [1] was “inactive”, the Potency [2] was “inactive” and the Potency [3] was “inactive”. For the same compound, the Potency [4] was “inactive” and the outcome [5] was “inactive”.

In the case of `CCn1ccnc1CC1COc2ccccc2O1` (stereo not given), the Potency [1] is reported as “inactive”, the Potency [2] is reported as “inactive” and the outcome [13] is reported as “inactive”. For the same compound, the Potency [6] was “inactive”, the Potency [7] was “inactive” and the Potency [14] was 11.1 µM (active). For the same compound, the Potency [4] was “inactive” and the outcome [5] was “inactive”.

In the case of `CCCNC(C)C(=O)Nc1ccccc1C` (stereo not given), the Potency [1] is reported as “inactive”, the Potency [2] is reported as “inactive” and the Potency [3] is reported as “inactive”. The Potency [4] was “inactive” and the outcome [5] was “inactive”.

In the case of `OCCN1CCN(CC/C=C2/c3ccccc3Sc3ccc(C(F)(F)F)cc32)CC1`, the Potency [1] is reported as 15 µM (active), the Potency [2] is reported as 10.6 µM (active) and the Potency [6] is reported as “inactive”. For the same compound, the Potency [7] was “inactive”, the Potency [14] was “inactive” and the outcome [15] was “inactive”. For the same compound, the outcome [16] was “inactive”, the Potency [3] was “inactive” and the Potency [4] was “inactive”. For the same compound, the outcome [5] was “inactive”.

For `N[C@@H](COP(=O)(O)O)C(=O)O`, the Potency [1] was “inactive”, the Potency [2] was “inactive” and the Potency [3] was “inactive”. For the same compound, the Potency [4] was “inactive” and the outcome [5] was “inactive”.

In the case of `C#CCN(C)CCCOc1ccc(Cl)cc1Cl`, the Potency [1] is reported as “inactive”, the Potency [2] is reported as “inactive” and the Potency [3] is reported as “inactive”. The Potency [4] was “inactive” and the outcome [5] was “inactive”.

For `C=CCc1ccccc1OCC(O)CNC(C)C` (stereo not given), the Potency [1] was “inactive”, the Potency [2] was “inactive” and the outcome [12] was “inactive”. For the same compound, the Potency [3] was “inactive”, the Potency [4] was “inactive” and the outcome [5] was “inactive”.

In the case of `C[C@]12C=CC(=O)C=C1CC[C@H]1[C@@H]3C[C@@H](O)[C@](O)(C(=O)CO)[C@@]3(C)C[C@H](O)[C@@]12F`, the Potency [1] is reported as “inactive”, the Potency [2] is reported as 1.68 µM (active) and the Potency [3] is reported as “inactive”. For the same compound, the Potency [4] was “inactive” and the outcome [5] was “inactive”.

In the case of `COCCOC(=O)C1=C(C)NC(C)=C(C(=O)OC(C)C)C1c1cccc([N+](=O)[O-])c1` (stereo not given), the Potency [1] is reported as “inactive”, the Potency [2] is reported as “inactive” and the Potency [6] is reported as “inactive”. The Potency [14] was 49.4 µM (active), the Potency [3] was “inactive” and the Potency [4] was “inactive”. For the same compound, the outcome [5] was “inactive”.

For `CC(=O)Nc1nnc(S(N)(=O)=O)s1`, the Potency [1] was “inactive”, the Potency [2] was “inactive” and the outcome [12] was “inactive”. The Potency [3] was “inactive”, the Potency [4] was “inactive” and the outcome [5] was “inactive”.

In the case of `CNC1(C)C2CCC(C2)C1(C)C` (stereo not given), the Potency [1] is reported as “inactive”, the Potency [2] is reported as “inactive” and the Potency [3] is reported as “inactive”. For the same compound, the Potency [4] was “inactive” and the outcome [5] was “inactive”.

In the case of `CCN1CCC[C@H]1CNC(=O)c1c(O)c(Cl)cc(Cl)c1OC`, the Potency [1] is reported as “inactive”, the Potency [2] is reported as “inactive” and the Potency [3] is reported as “inactive”. For the same compound, the Potency [4] was “inactive” and the outcome [5] was “inactive”.

In the case of `CN/C(=C\[N+](=O)[O-])NCCSCc1ccc(CN(C)C)o1`, the Potency [1] is reported as “inactive”, the Potency [2] is reported as “inactive” and the Potency [3] is reported as “inactive”. The Potency [4] was “inactive” and the outcome [5] was “inactive”.

With `COc1cc2c(cc1OC)-c1cc(=Nc3c(C)cc(C)cc3C)n(C)c(=O)n1CC2` the Potency [1] was 15 µM (active), the Potency [2] was 15 µM (active) and the Potency [6] was “inactive”. For the same compound, the Potency [14] was 44.1 µM (active), the Potency [4] was “inactive” and the outcome [5] was “inactive”.

With `Nc1nc(N)c2nc(-c3ccccc3)c(N)nc2n1` the Potency [1] was 7.5 µM (active), the Potency [2] was 9.44 µM (active) and the outcome [12] was “inactive”. For the same compound, the outcome [5] was “inactive”.

With `CCCCOCCOCCOCc1cc2c(cc1CCC)OCO2` the Potency [1] was “inactive”, the Potency [2] was “inactive” and the outcome [13] was “inactive”. The Potency [6] was “inactive”, the Potency [7] was “inactive” and the outcome [5] was “inactive”.

For `CC1=C(C)C(=O)C(CCCCC#CCCCC#CCO)=C(C)C1=O`, the Potency [1] was 18.8 µM (active), the Potency [2] was 10.6 µM (active) and the activity [8] was 4.09%. For the same compound, the activity change, negative = inhibition [9] was 4.63%, the activity [10] was -9.42% and the activity [11] was 5.31%. The Potency [3] was “inactive”, the Potency [4] was “inactive” and the outcome [5] was “inactive”.

With `CC(=O)[C@]1(O)Cc2c(O)c3c(c(O)c2[C@@H](O[C@H]2C[C@H](N)[C@H](O)[C@H](C)O2)C1)C(=O)c1ccccc1C3=O` the Potency [1] was 0.8 nM (active) and 41.7 nM (active), the Potency [2] was 0.9 nM (active) and 37.2 nM (active) and the outcome [13] was “inactive”. The Potency [6] was 63 µM (active) and 70.6 µM (active), the Potency [14] was “inactive” and the Potency [3] was “inactive”. The outcome [5] was “inactive”.

In the case of `COc1ccc(CN(CCN(C)C)c2ccccn2)cc1`, the Potency [1] is reported as “inactive”, the Potency [2] is reported as “inactive” and the Potency [3] is reported as “inactive”. The Potency [4] was “inactive” and the outcome [5] was “inactive”.

With `CN(C)CCOC(=O)COc1ccc(Cl)cc1` the Potency [1] was “inactive”, the Potency [2] was “inactive” and the Potency [3] was “inactive”. The Potency [4] was “inactive” and the outcome [5] was “inactive”.

With `CN(C)C(=O)Oc1ccc[n+](C)c1` the Potency [1] was “inactive”, the Potency [2] was “inactive” and the Potency [3] was “inactive”. The Potency [4] was “inactive” and the outcome [5] was “inactive”.

For `C(=C\c1ccccc1)/CN1CCN(C(c2ccccc2)c2ccccc2)CC1`, the Potency [1] was “inactive”, the Potency [2] was “inactive” and the Potency [3] was “inactive”. For the same compound, the Potency [4] was “inactive” and the outcome [5] was “inactive”.
